This is a sample that favours compounds with a hit; in the whole collection about 1.2% have one here.
EPAC1 ag = EPAC1 (human) agonism; O95398; Potency, µM (highest dose often 154 µM), inactives show at the top dose activation, usual class: activators; actives 0.073% (n = 360,000); EPAC1 agonist qHTS, biochemical assay; response scale: 100% = response to 6.5 mM cAMP; AID 720707; further: nearly all actives have a fitted effect of over 60% in size
Target sequence (O95398 whole entry, looked up): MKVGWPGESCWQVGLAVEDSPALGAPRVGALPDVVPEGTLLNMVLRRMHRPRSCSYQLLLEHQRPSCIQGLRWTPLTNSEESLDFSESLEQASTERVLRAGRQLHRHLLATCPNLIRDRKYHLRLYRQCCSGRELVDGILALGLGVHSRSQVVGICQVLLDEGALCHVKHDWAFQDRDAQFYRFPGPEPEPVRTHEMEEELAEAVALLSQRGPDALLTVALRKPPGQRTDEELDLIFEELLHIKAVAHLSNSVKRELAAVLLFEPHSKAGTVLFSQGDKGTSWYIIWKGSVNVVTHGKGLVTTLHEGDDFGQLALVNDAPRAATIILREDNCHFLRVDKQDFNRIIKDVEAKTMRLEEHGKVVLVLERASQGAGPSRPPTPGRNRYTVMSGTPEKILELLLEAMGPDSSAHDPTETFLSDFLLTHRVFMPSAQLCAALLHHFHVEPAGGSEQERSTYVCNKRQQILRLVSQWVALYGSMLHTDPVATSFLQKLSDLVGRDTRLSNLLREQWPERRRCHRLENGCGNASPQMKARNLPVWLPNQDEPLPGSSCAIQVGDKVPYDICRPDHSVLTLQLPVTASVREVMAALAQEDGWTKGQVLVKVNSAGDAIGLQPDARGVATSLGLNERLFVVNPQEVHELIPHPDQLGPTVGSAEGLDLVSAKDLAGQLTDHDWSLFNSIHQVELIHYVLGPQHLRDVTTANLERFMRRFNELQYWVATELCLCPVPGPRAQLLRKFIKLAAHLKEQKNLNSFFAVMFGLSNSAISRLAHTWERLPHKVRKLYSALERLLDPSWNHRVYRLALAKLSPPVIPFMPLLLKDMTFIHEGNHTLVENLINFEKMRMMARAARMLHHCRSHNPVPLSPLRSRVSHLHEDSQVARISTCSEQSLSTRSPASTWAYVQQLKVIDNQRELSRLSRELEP
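Nucleotide exchange by EPAC1 (100 nM) on Rap1B–BODIPY-GDP (250 nM) in the presence of 50 uM GDP is tracked fluorescently at 480/540 nm over 30 min. Signals are normalized to a 6.5 mM cAMP control.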
VDR inh = blocks the human vitamin D receptor | P11473 | VDR-SRC2-3 peptide fluorescence polarization, 2 h | Potency, µM, without a hit: max response, negative = inhibition, actives largely listed as inhibitors | actives 0.93% (n = 400,000) | AID 504847; further: on the % scale 0 is the no-effect control and ±100 the full control effect
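Measured by FP: displacement of SRC2-3 coactivator peptide from VDR by library compounds, following a two-hour ambient incubation.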
EPAC2 antagonist = antagonists of human EPAC2; Q8WZA2; EPAC2 GEF exchange of Rap1B-BODIPY-GDP, fluorescence; Potency, µM (doses to about 114 µM), inactives show at the top dose activity, negative = inhibition, most hits filed as inhibitors; actives 0.18% (n = 360,000); further: on the % scale 0 is the no-effect control and ±100 the full control effect; nearly all actives have a fitted effect of over 45% in size
EPAC1 antagonist = EPAC1 (human) antagonism; EPAC1 GEF assay, Rap1b-BODIPY-GDP exchange fluorescence; Potency, µM (series often up to 115 µM), for the others: at the top dose activity change, negative = inhibition, usual class: inhibitors; actives 0.14% (n = 360,000);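 further: plate controls were vehicle for no effect and positive control for full effect; nearly all actives have a fitted effect of over 50% in size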
USP1 inh = blocks the human USP1/UAF1 deubiquitinase complex; O94782; recombinant USP1/UAF1, Ub-Rhodamine cleavage fluorescence; Potency, µM (top dose mostly 57.1 µM), without a hit: at the highest dose activity change, negative = inhibition, hits mostly inhibitors; actives 0.23% (n = 390,000); further: on the % scale 0 is the no-effect control and ±100 the full control effect; nearly all actives have a fitted effect of over 60% in size
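High-throughput fluorogenic screen: 1nM USP1/UAF1 complex, Ub-Rho substrate 150nM final, 50mM HEPES pH 7.8 with 0.5mM EDTA, 0.1 mg/ml BSA, 1mM TCEP and 0.01% Tween-20.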
EPAC2 agonist = activates human EPAC2 exchange factor. Potency, µM (series often up to 154 µM), inactives show at the top dose activation, actives largely listed as activators. EPAC2 activation, biochemical qHTS; response scale: 100% = 6.5 mM cAMP response. actives 0.079% (n = 360,000); further: nearly all actives have a fitted effect of over 50% in size
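Setup: EPAC2 100 nM, labeled Rap1B complex 250 nM, free GDP 50 uM. Compound titrations pinned in, brief spin, 5 min room temperature incubation. Kinetic fluorescence read over 30 min, normalized to 6.5 mM cAMP.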
* marks the source's active call; other numbers are inactive results; [ ] = another dose, or the depositor's remark. The call rests on the fitted dose curve; in most records, active means well fitted curve in the direction sought with a large enough effect; inconclusive means small, poorly fitted or top-dose-only effect, or another doubt; inactive means no such curve, though single readings can be large; an effect the other way counts as inactive or inconclusive. Potency means the concentration at half of the fitted maximal effect.

Results for COc1ccc(CCNC(=O)Cc2c(C)c3c(cc(C)c4c(C)coc43)oc2=O)cc1 ?
VDR inh: 1%; USP1 inh: -16%

What do the screens show for `CN(C)S(=O)(=O)c1cccc(-c2nn(-c3ccccc3)cc2/C=C2\SC(=S)NC2=O)c1`?
EPAC1 ag: 6%; VDR inh: -10%; EPAC2 antagonist: -2%; EPAC1 antagonist: 71µM*; USP1 inh: inconclusive; EPAC2 agonist: -5%

Results for O=C(O)CC/C=C\CC[C@@H]1[C@@H](N2CCCCC2)[C@@H](O)C[C@@H]1OCc1ccc(-c2ccccc2)cc1 ?
VDR inh: -1%

How did Cc1ccc2c(c1)sc(C)[n+]2CCCS(=O)(=O)[O-] do in these assays?
EPAC1 ag: 1%; VDR inh: 28µM*; EPAC2 antagonist: -5%; EPAC1 antagonist: -2%; USP1 inh: -2%; EPAC2 agonist: 5%

How did CCOc1ccc(-n2ccnc2SCC(=O)Nc2cccc3ccccc23)cc1 do in these assays?
VDR inh: 10%; USP1 inh: 5%

Results for O=C(/C=C/c1cccs1)c1ccc([N+](=O)[O-])cc1 ?
EPAC1 ag: -8%; VDR inh: -18%; EPAC2 antagonist: 3%; EPAC1 antagonist: -14%; USP1 inh: -21%; EPAC2 agonist: 7%

Results for C/C(CC(=O)Nc1ccc(N(C)C)cc1)=N\NC(=O)c1ccc(Cl)cc1Cl ?
EPAC1 ag: -6%; VDR inh: -4%; EPAC2 antagonist: 11%; EPAC1 antagonist: -20%; USP1 inh: -20%; EPAC2 agonist: 7%

What do the screens show for `CCOC(=O)c1cccc(NC(=O)CN2C(=O)c3ccccc3Sc3ncccc32)c1`?
VDR inh: 13%; USP1 inh: -21%

How did CN1C2CCCC1CC(NC(=O)c1nn(C)c3ccccc13)C2 (stereo unspecified) do in these assays?
VDR inh: 3%

How did CCOC(=O)c1sc(N/N=C/c2ccccc2)nc1C do in these assays?
EPAC1 ag: -13%; VDR inh: 45µM*; EPAC2 antagonist: 4%; EPAC1 antagonist: -19%; USP1 inh: -25%; EPAC2 agonist: -5%

Results for Clc1nssc1=Nc1ccc(Br)cc1 ?
EPAC1 ag: 7%; VDR inh: 35µM*; EPAC2 antagonist: 6%; EPAC1 antagonist: -12%; USP1 inh: -36%; EPAC2 agonist: 14%

Results for CC1(OC(=O)c2cnc3ccccc3n2)C(=O)C=C2C=C(c3ccsc3)OC=C2C1=O (stereo unspecified) ?
VDR inh: 0%

What do the screens show for `Cc1cccc(N2C(=O)/C(=C\c3ccc(OC(F)F)cc3)c3ccccc3C2=O)c1`?
EPAC1 ag: 9%; VDR inh: 35µM*; EPAC2 antagonist: -12%; EPAC1 antagonist: 6%; USP1 inh: inconclusive; EPAC2 agonist: -6%

How did CCN(CC)c1ccc(N=C2C(=O)Nc3ccccc32)cc1 do in these assays?
EPAC1 ag: -12%; VDR inh: inconclusive; EPAC2 antagonist: 2%; EPAC1 antagonist: -24%; USP1 inh: 32µM*; EPAC2 agonist: -1%

Results for CC12CCC3(CC1CCC1OC12)OCCO3 (stereo unspecified) ?
EPAC1 ag: -2%; VDR inh: -15%; EPAC2 antagonist: 0%; EPAC1 antagonist: -21%; USP1 inh: -3%; EPAC2 agonist: -1%

Results for CC(C)(C)c1ccc(S(=O)(=O)NCc2ccc3c(c2)CCN3C(=O)c2ccccc2)cc1 ?
VDR inh: -12%; USP1 inh: 6%

How did COc1cccc(/C=N/NC(=S)Nc2cccc(S(=O)(=O)N(C)C)c2)c1 do in these assays?
EPAC1 ag: 5%; VDR inh: 79µM*; EPAC2 antagonist: -3%; EPAC1 antagonist: 0%; USP1 inh: -8%; EPAC2 agonist: 24%

How did COCCNC(=O)/C(C#N)=C/c1cccc(/C=C(\C#N)C(=O)NCCOC)c1 do in these assays?
EPAC1 ag: 3%; VDR inh: 35µM*; EPAC2 antagonist: 1%; EPAC1 antagonist: -2%; USP1 inh: -16%; EPAC2 agonist: 7%

How did NC(=O)C1CCN(C2=C(NS(=O)(=O)c3ccccc3)C(=O)c3ccccc3C2=O)CC1 do in these assays?
EPAC1 ag: 4%; VDR inh: -3%; EPAC2 antagonist: -12%; EPAC1 antagonist: -11%; USP1 inh: -17%; EPAC2 agonist: 11%

What do the screens show for `CCCCCC(O)/C=C/C=C\CCCCCCCC(=O)O` (stereo unspecified)?
VDR inh: 2%

Results for c1cncc(CNc2ncnc3ccc(-c4ccoc4)cc23)c1 ?
EPAC1 ag: -6%; VDR inh: inconclusive; EPAC2 antagonist: -8%; EPAC1 antagonist: 30%; EPAC2 agonist: -11%

How did COc1cc2oc(=O)c(CC(=O)NCCc3ccccc3)c(C)c2cc1Cl do in these assays?
VDR inh: -1%; USP1 inh: -21%

How did Cc1ccc(C)c(Cn2c(-c3cccs3)nc3ccccc32)c1 do in these assays?
VDR inh: 10%; USP1 inh: -25%

How did Cc1ccc(C(=O)CSc2ccccn2)cc1 do in these assays?
EPAC1 ag: 5%; VDR inh: 79µM*; EPAC2 antagonist: -8%; EPAC1 antagonist: 2%; USP1 inh: -4%; EPAC2 agonist: 8%

What do the screens show for `CCCCCCCCCCCCCCCCSCC(COC)COP(=O)([O-])OCC[N+](C)(C)C` (stereo unspecified)?
VDR inh: 0%

How did CC(C)(C)c1c(Cl)c(O)c(-c2ccccc2)c(=O)n1-c1ccccc1 do in these assays?
EPAC1 ag: -4%; VDR inh: 12%; EPAC2 antagonist: -6%; EPAC1 antagonist: 79µM*; USP1 inh: -7%; EPAC2 agonist: 0%

How did Brc1cc2c(cc1CSc1ncccn1)OCO2 do in these assays?
EPAC1 ag: 4%; VDR inh: 20%; EPAC2 antagonist: 35µM*; EPAC1 antagonist: -26%; USP1 inh: inconclusive; EPAC2 agonist: 20%

Screens (PubChem)
